Source: PubChem BioAssay
The list is not random: actives were taken first. Their share in the collection is about 1.2%.
LmPK inhibitor: qHTS Assay for Inhibitors of Leishmania Mexicana Pyruvate Kinase (LmPK). Q27686. AID 1721, 2009. 290,000 tested, 0.37% active. Potency, µM (top dose mostly 57.5 µM), actives largely listed as inhibitors. purified LmPK, Kinase-Glo ATP luminescence, 1 h
Target sequence (Q27686 whole entry, looked up): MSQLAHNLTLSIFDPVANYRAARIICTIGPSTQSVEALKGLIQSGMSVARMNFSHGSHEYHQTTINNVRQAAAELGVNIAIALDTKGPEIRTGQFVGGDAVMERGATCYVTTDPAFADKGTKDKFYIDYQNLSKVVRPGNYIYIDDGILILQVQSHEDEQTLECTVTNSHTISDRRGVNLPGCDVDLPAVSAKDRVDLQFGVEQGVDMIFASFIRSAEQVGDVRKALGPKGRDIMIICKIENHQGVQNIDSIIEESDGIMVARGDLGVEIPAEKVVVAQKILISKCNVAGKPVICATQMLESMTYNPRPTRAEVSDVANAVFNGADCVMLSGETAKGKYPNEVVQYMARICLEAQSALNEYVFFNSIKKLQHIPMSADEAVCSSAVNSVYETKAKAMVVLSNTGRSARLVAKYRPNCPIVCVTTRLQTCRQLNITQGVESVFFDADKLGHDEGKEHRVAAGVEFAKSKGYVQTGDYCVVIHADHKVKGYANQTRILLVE
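In 50 mM imidazole pH 7.2 with 7 mM MgCl2, LmPK (0.1 nM) turned over PEP (0.5 mM) and ADP (0.1 mM) for 1 h at room temperature. Luciferase read-out of ATP.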
TbPYK inhibitor: qHTS of Trypanosoma Brucei Inhibitors; 410,000 tested, 0.12% active; Potency, µM (series often up to 76.8 µM), usual class: inhibitors; AID 624173, 2012; pyruvate kinase (Trypanosoma brucei), Q57TT1; TbPYK enzyme, Kinase-Glo Plus ATP luminescence, 45 min; note: nearly all actives have a fitted effect of over 50% in size
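Screened from lowest to highest concentration, compounds were pinned into TbPYK/substrate mixtures, and ADP (130 uM final) was added. Plates sat at room temperature for 45 min prior to Kinase-Glo Plus detection by luminescence.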
Giardia FBPA inh-1: qHTS Assay for Inhibitors of Fructose-1,6-bisphosphate Aldolase from Giardia Lamblia; 290,000 tested, 0.71% active; A8B2U2; AID 2451, 2010; Potency, µM (doses to about 59.6 µM), most hits filed as inhibitors; purified Giardia FBPA; note: nearly all actives have a fitted effect of over 55% in size
Target sequence (A8B2U2 whole entry, looked up): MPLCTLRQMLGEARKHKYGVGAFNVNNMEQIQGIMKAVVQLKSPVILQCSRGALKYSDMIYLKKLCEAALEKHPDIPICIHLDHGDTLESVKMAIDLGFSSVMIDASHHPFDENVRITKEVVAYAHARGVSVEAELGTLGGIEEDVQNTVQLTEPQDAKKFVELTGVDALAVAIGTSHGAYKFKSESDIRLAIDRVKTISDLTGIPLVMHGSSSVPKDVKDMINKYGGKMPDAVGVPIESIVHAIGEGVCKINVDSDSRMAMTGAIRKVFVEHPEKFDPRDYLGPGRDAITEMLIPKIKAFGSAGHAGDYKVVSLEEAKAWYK
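40 nM FBPA preincubated 10 min at RT with compound (up to 57.5 uM final), then substrate plus GAPDH/TPI/NAD/arsenate coupling and diaphorase/resazurin added. Fluorescence read after 20 min at RT, 525/598 nm.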
AMA1 RON2 block: qHTS for Inhibitors of AMA1-RON; Towards Development of Antimalarial Drug Lead: Primary Screen; Plasmodium falciparum AMA1 (3D7) - RON2 peptide interaction; AlphaScreen AMA1-biotinylated RON2 peptide binding; Potency, µM (top dose mostly 58.2 µM), hits mostly inhibitors; 360,000 tested, 0.2% active; note: nearly all actives have a fitted effect of over 45% in size
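AMA1 (3D7) with his tag at 25 nM final met compounds first, then biotinylated RON2 peptide at 25 nM; detection used donor plus acceptor beads, 10 µg/mL apiece, read by AlphaScreen after 30 min at room temperature.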
NS1 function inh: qHTS Assay for Inhibitors of Influenza NS1 Protein Function. Potency, µM (series often up to 46.1 µM). 270,000 tested, 0.4% active; calls by dose curve; note: actives are rising curves; nearly all actives have a fitted effect of over 50% in size
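Read-out: OD600 growth recovery of NS1-expressing budding yeast. Cells grown overnight at 30C in -URA glucose medium, washed, resuspended and diluted 1:100 in 2% galactose assay medium, pH 6.0. Same strain lacking NS1 served as positive control.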
Giardia growth: qHTS Assay for Inhibitors of Fructose-1,6-bisphosphate Aldolase from Giardia Lamblia: Giardia lamblia growth inhibition; shares compounds with Giardia FBPA inh-1; Giardia lamblia trophozoite growth inhibition; Potency, µM (titrated, usually from 57.5 µM), most hits filed as inhibitors; 1,500 tested, 5% active;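 note: trophozoites exposed to compound for 48 h at 37 °C; nearly all actives have a fitted effect of over 70% in size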
Mammal cell tox: qHTS Assay for Inhibitors of Fructose-1,6-bisphosphate Aldolase from Giardia Lamblia: Mammalian cellular toxicity. shares compounds with Giardia FBPA inh-1. mammalian cell viability counter-screen, qHTS. Potency, µM (top dose mostly 57.5 µM), actives largely listed as inhibitors. 1,500 tested, 4% active. AID 2786, 2010;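 note: Chinese hamster ovary cells used as mammalian cytotoxicity surrogate; viability measured as cellular ATP by luminescence; compound exposure lasted 48 h before reading; nearly all actives have a fitted effect of over 60% in size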
Giardia FBPA inh-2: qHTS Assay for Inhibitors of Fructose-1,6-bisphosphate Aldolase from Giardia Lamblia: Primary screen confirmation. shares compounds with Giardia FBPA inh-1. AID 2787, 2010. 1,500 tested, 5% active. purified Giardia aldolase enzyme activity, qHTS. Potency, µM (top dose mostly 57.5 µM), actives largely listed as inhibitors; note: nearly all actives have a fitted effect of over 45% in size
Rabbit FBPA inh: qHTS Assay for Inhibitors of Fructose-1,6-bisphosphate Aldolase from Giardia Lamblia: Rabbit FBPA Selectivity. shares compounds with Giardia FBPA inh-1. Rabbit muscle FBPA enzyme inhibition, selectivity counter-screen. Potency, µM (top dose mostly 57.5 µM), usual class: inhibitors. 1,500 tested, 4% active. AID 2794, 2010; note: nearly all actives have a fitted effect of over 60% in size
GAPDH coupling: qHTS Assay for Inhibitors of Fructose-1,6-bisphosphate Aldolase from Giardia Lamblia: Coupling assay counterscreen confirmation. shares compounds with Giardia FBPA inh-1. GAPDH coupling enzyme counterscreen, biochemical, qHTS. Potency, µM (series often up to 57.5 µM), hits mostly inhibitors. 1,500 tested, 6% active. AID 2795, 2010; note: nearly all actives have a fitted effect of over 55% in size
Hits are given with their value; [ ] = dose if it differs, or a comment. Unless noted, calls come from the whole dose curve; as a rule, active = well fitted curve in the direction sought with a large enough effect; inconclusive = small, poorly fitted or top-dose-only effect, or another doubt; inactive = no such curve, though single readings can be large; an effect the other way counts as inactive or inconclusive.

How did CC(=O)NN1C(=O)/C(=C\c2ccc(Br)o2)SC1=S do in these assays?
LmPK inhibitor: inactive; TbPYK inhibitor: inactive; Giardia FBPA inh-1: inconclusive; AMA1 RON2 block: inactive; NS1 function inh: inactive

How did CCOC(=O)c1c(C)c(C(=O)Nc2ccc3c(c2)OCO3)c(C)n1C do in these assays?
LmPK inhibitor: inactive; TbPYK inhibitor: inactive; Giardia FBPA inh-1: inactive; AMA1 RON2 block: inactive; NS1 function inh: inactive

How did COc1ccc(OC)c(NC(=O)CN(C)CC(=O)Nc2ccccc2Br)c1 do in these assays?
LmPK inhibitor: inactive; TbPYK inhibitor: inactive; Giardia FBPA inh-1: 18µM; AMA1 RON2 block: inactive; Giardia growth: inactive; Mammal cell tox: inactive; Giardia FBPA inh-2: inactive; Rabbit FBPA inh: inactive; GAPDH coupling: inactive

What do the screens show for `O=C(Nc1ccc(F)cc1)Oc1ccc[nH]c1=O`?
LmPK inhibitor: inactive; TbPYK inhibitor: inactive; Giardia FBPA inh-1: inconclusive; AMA1 RON2 block: inactive; NS1 function inh: inactive; Giardia growth: inactive; Mammal cell tox: inactive; Giardia FBPA inh-2: 0.46µM; Rabbit FBPA inh: inconclusive; GAPDH coupling: inactive

How did CC(C)(C)Nc1nc(C(N)=O)nc(N2CCOCC2)n1 do in these assays?
LmPK inhibitor: inactive; TbPYK inhibitor: inactive; Giardia FBPA inh-1: inactive; AMA1 RON2 block: inactive; NS1 function inh: inactive

What do the screens show for `CCOC(=O)c1ccc(NC(=O)CN(c2ccc(C)cc2)S(=O)(=O)c2c(C)noc2C)cc1`?
TbPYK inhibitor: inactive

What do the screens show for `O=C1C=C(CO)OCC1=O`?
TbPYK inhibitor: inactive

Results for CCC(CC)C(=O)N1CC(=O)Nc2ccc(C)cc2C1c1ccccc1 (stereo unspecified) ?
LmPK inhibitor: inactive; TbPYK inhibitor: inactive; Giardia FBPA inh-1: inactive; AMA1 RON2 block: inactive; NS1 function inh: inactive

Results for CN1CCC(NCCC(c2ccc(F)cc2)c2ccc(Cl)cc2)CC1 (stereo unspecified) ?
LmPK inhibitor: inactive; TbPYK inhibitor: inactive; Giardia FBPA inh-1: 14µM; AMA1 RON2 block: inactive; NS1 function inh: inactive; Giardia growth: inconclusive; Mammal cell tox: 20µM; Giardia FBPA inh-2: inactive; Rabbit FBPA inh: inactive; GAPDH coupling: inactive

How did Nc1nc(N)nc(CCCc2nc(N)nc(N)n2)n1 do in these assays?
NS1 function inh: inactive

How did COC(=O)c1cc(=O)c2c(C)nc(C(Cl)(Cl)Cl)nc2[nH]1 do in these assays?
LmPK inhibitor: inactive; TbPYK inhibitor: inactive; Giardia FBPA inh-1: 20µM; AMA1 RON2 block: inactive; Giardia growth: inactive; Mammal cell tox: inactive; Giardia FBPA inh-2: inactive; Rabbit FBPA inh: inactive; GAPDH coupling: inactive

How did N#Cc1c(C#N)c(O)c2ccccc2c1O do in these assays?
LmPK inhibitor: inactive; TbPYK inhibitor: inconclusive; Giardia FBPA inh-1: 20µM; AMA1 RON2 block: inactive; NS1 function inh: inactive; Giardia growth: inconclusive; Mammal cell tox: inactive; Giardia FBPA inh-2: inconclusive; Rabbit FBPA inh: inconclusive; GAPDH coupling: inconclusive

Results for O=c1ccc2cc3c([nH]c4ccc(Br)cc43)oc-2c1O ?
LmPK inhibitor: inactive; Giardia FBPA inh-1: 14µM; NS1 function inh: inconclusive; Giardia growth: inactive[10.4 µM]; Mammal cell tox: inactive; Giardia FBPA inh-2: 10µM; Rabbit FBPA inh: 8.9µM; GAPDH coupling: 10µM

How did CCOC(=O)c1c(C)nc(C(Cl)(Cl)Cl)nc1N do in these assays?
LmPK inhibitor: inactive; TbPYK inhibitor: inactive; Giardia FBPA inh-1: inconclusive; AMA1 RON2 block: inactive; NS1 function inh: inactive

How did CC(=O)Nc1cccc(-c2nnc(SCC(=O)c3cc([N+](=O)[O-])ccc3Br)o2)c1 do in these assays?
TbPYK inhibitor: inactive

Results for CN(C)c1ncnc2ccc(-c3cccc(C#N)c3)cc12 ?
Giardia FBPA inh-1: inactive

Results for O=C(NC(=S)N1CCCCC1)c1csc([N+](=O)[O-])c1 ?
LmPK inhibitor: inactive; TbPYK inhibitor: inactive; Giardia FBPA inh-1: 13µM; AMA1 RON2 block: inactive; NS1 function inh: inactive; Giardia growth: 1µM; Mammal cell tox: inactive; Giardia FBPA inh-2: inactive; Rabbit FBPA inh: inactive; GAPDH coupling: inactive

How did N#CCCN(Cc1cccnc1)C(=S)NC(=O)c1ccccc1 do in these assays?
TbPYK inhibitor: inconclusive; AMA1 RON2 block: inactive

How did Cc1cccc(CN(CC(=O)N/N=C/c2ccco2)S(=O)(=O)c2ccc(Cl)cc2)c1 do in these assays?
LmPK inhibitor: inactive; TbPYK inhibitor: inactive; Giardia FBPA inh-1: inactive; AMA1 RON2 block: inactive; NS1 function inh: inactive

How did CC(C)(C)c1ccc(OCC(O)CN2CCN(C(=O)c3ccccc3)CC2)cc1 (stereo unspecified) do in these assays?
LmPK inhibitor: inactive; TbPYK inhibitor: inactive; Giardia FBPA inh-1: 14µM; AMA1 RON2 block: inconclusive; NS1 function inh: inactive; Giardia growth: inactive; Mammal cell tox: inactive; Giardia FBPA inh-2: inactive; Rabbit FBPA inh: inactive; GAPDH coupling: inactive

What do the screens show for `CC1CCN(C(=O)c2ccc(N(C)S(C)(=O)=O)cc2)CC1`?
LmPK inhibitor: inactive; TbPYK inhibitor: inactive; Giardia FBPA inh-1: inactive; AMA1 RON2 block: inactive; NS1 function inh: inactive

What do the screens show for `NS(=O)(=O)c1cccc(NC(=S)NC(=O)c2cccc([N+](=O)[O-])c2)c1`?
LmPK inhibitor: inactive; TbPYK inhibitor: inactive; Giardia FBPA inh-1: 18µM; AMA1 RON2 block: inactive; NS1 function inh: inactive; Giardia growth: inactive[10.4 µM]; Mammal cell tox: inactive; Giardia FBPA inh-2: inactive; Rabbit FBPA inh: inactive; GAPDH coupling: inactive

Results for COC(=O)c1cc(-c2ccc3ccccc3c2)[nH]c(=O)c1C#N ?
NS1 function inh: inactive

What do the screens show for `Cc1cccc(Cc2cnc(N3C(=N)SC(C)C3=O)s2)c1` (stereo unspecified)?
LmPK inhibitor: inactive; TbPYK inhibitor: inactive; Giardia FBPA inh-1: 13µM; AMA1 RON2 block: inactive; Giardia growth: 13µM; Mammal cell tox: inactive; Giardia FBPA inh-2: inactive; Rabbit FBPA inh: inactive; GAPDH coupling: inactive
